The values below come from PubChem BioAssay (NCATS).

Assay [1] has as its target Ubiquitin carboxyl-terminal hydrolase 1 (Homo sapiens) (UniProt O94782). As to the kind of experiment: Inhibitors of USP1/UAF1: Pilot qHTS (AID 504865). Further: nearly all actives have a fitted effect of over 35% in size. Further: potency means the concentration at half of the fitted maximal effect. The settings on record: purified USP1/UAF1, Ub-rhodamine cleavage fluorescence; series mostly up to 114 µM. An outline of the steps: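 1nM USP1/UAF1 + cpd, 15 min RT; start w/ Ub-Rho 150nM final; kinetic FL 480/540 nm, 6 reads q60 s. Buffer 50mM HEPES pH 7.8, 0.5mM EDTA, 1mM TCEP, 0.01% Tween-20, 0.1 mg/ml BSA.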
(In general: Quantitative high-throughput screening tests each substance at several concentrations.)

Assay [2] concerns the target DNA dC->dU-editing enzyme APOBEC-3G (Homo sapiens) (UniProt Q9HC16). Nature of the assay: qHTS for inhibitors of Vif-A3G interactions: Validation (AID 588379). As to conditions: Vif-A3G protein interaction assay; series mostly up to 46.1 µM. An outline of the steps:
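Yellow fluorescence (Ex 488, Em 500-530) of Vif-coexpressing HeLa A3G-eYFP cells, scanned by Acumen cytometer, reports blocked A3G degradation. Cells plated at 700/well overnight at 37 deg C before compound addition, then a further overnight compound incubation at 37 deg C.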

Assay [3] can be described thus: qHTS for Inhibitors of Cell Surface uPA Generation: Validation Assay (AID 493164).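 Further: RAW 264.7 macrophage cells exposed to compound for 18 h.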 As to conditions: mouse cells, plasminogen activation; series mostly up to 38.3 µM. Put shortly: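 ATP-Lite luminescence read-out: ATP remains high when uPA activity-dependent LF translocation into the cytoplasm is blocked. RAW 264.7 cells, 18 h compound exposure at 37 C; 7-point titration, 2.45 nM to 38.3 uM final.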

In assay [4] the target is Galactokinase (Homo sapiens) (UniProt P51570). Nature of the assay: qHTS Validation Assay for Inhibitors of Human Galactokinase (GALK) (AID 493189). The settings on record: purified human GALK enzyme activity, qHTS 7-point titration; series mostly up to 57.5 µM. Put shortly:
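Luminescence from leftover ATP (Kinase-Glo Plus, 10 min) served as read-out after a 1 h room-temperature reaction of 5 nM GALK, 100 uM galactose and 35 uM ATP at pH8.0.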

A short description of assay [5]: Validation screen for small molecules that induce DNA re-replication in SW480 colon adenocarcinoma cells (AID 504364). As to conditions: DNA re-replication phenotype (high-content imaging); series mostly up to 46.1 µM. An outline of the steps:
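Image-based DNA content read-out: Hoechst stain 40 min, total nuclear fluorescence intensity (ex 405 nm, em 500-530 nm) after 48 h compound exposure of 250 SW480 cells/well at 37 C, 5% CO2, versus DMSO vehicle.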

For assay [6], the target named is Peptidyl-prolyl cis-trans isomerase NIMA-interacting 1 (Homo sapiens) (UniProt Q13526). As to the kind of experiment: qHTS Validation Assay to Find Inhibitors of Pin1 (AID 504536; active means well fitted inhibition curve with a large enough effect in the polarisation, with a control signal flat, not every such curve was filed as active; the % refers to the polarisation). As to conditions: Pin1 fluorescence polarization peptide binding assay; series mostly up to 57.5 µM. An outline of the steps:
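Fluorescence polarization competition: compounds (titration) displace HiFluor-488-labeled Pin1-1b peptide from Pin1 (0.3 uM final) in pH 7.5 HEPES buffer with DTT, 10 min at room temperature; %Activity normalized to no-enzyme wells, curves fitted.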

In assay [7] the target is Phosphoglycerate kinase, glycosomal (Trypanosoma brucei brucei) (UniProt P07378). Nature of the assay: qHTS Validation Assay to Find Inhibitors of Phosphoglycerate Kinase (AID 504547). The settings on record: enzymatic PGK inhibition, coupled luminescence read-out; series mostly up to 57.5 µM. Put shortly:
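Compounds are pinned into the substrate/PGK mixture, and GAPDH (100nM final) is added to start the reaction by producing 1,3-BPG. After 60 minutes at room temperature, Kinase-Glo Plus is added and luminescence is measured 10 minutes later.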

A short description of assay [8]: qHTS for Inhibitors of ATXN expression: Validation of Cytotoxic Assay (AID 588349). As to conditions: cytotoxicity counter-screen for ATXN expression inhibitors, cell viability; series mostly up to 57.1 µM. Put shortly:
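Cytotoxicity counter-screen: ATP-based luminescent viability (CellTiter Glo) after 72 hr exposure of HEK293 cells to a compound titration at 37 degrees C.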

Assay [9] in a line: qHTS for Inhibitors of ATXN expression: Validation (AID 588378). Further: nearly all actives have a fitted effect of over 75% in size. The settings on record: cell-based ATXN2 expression reporter assay, luminescence; series mostly up to 57.1 µM. Put shortly:
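Cells: HEK293-ATXN2-FFLuc, phenol-red free DMEM, 2 h attachment. Compound pin-transfer, 24 h, 37 degrees C, 5% CO2. CellTiter-Fluor 30 min, Ex405/Em525; Bright-Glo 5 min, luminescence 2 s exposure.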

For assay [10], the target named is Bile acid receptor (Homo sapiens) (UniProt Q96RI1). As to the kind of experiment: qHTS assay for small molecule antagonists of farnesoid X receptor signaling (AID 588526; calls by dose curve). As to conditions: HEK293T FXR-UAS-bla, beta-lactamase ratio, antagonist mode; series mostly up to 76.7 µM. Put shortly: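 Antagonist mode: titrated compounds tested against chenodeoxycholic acid stimulation (normalized to 50 uM CDCA and DMSO) in GeneBLAzer HEK293T cells for 16 h. Beta-lactamase read by CCF4 fluorescence; IC50 from Hill fits.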
Sequence of Bile acid receptor (Homo sapiens) (Q96RI1 whole entry, looked up): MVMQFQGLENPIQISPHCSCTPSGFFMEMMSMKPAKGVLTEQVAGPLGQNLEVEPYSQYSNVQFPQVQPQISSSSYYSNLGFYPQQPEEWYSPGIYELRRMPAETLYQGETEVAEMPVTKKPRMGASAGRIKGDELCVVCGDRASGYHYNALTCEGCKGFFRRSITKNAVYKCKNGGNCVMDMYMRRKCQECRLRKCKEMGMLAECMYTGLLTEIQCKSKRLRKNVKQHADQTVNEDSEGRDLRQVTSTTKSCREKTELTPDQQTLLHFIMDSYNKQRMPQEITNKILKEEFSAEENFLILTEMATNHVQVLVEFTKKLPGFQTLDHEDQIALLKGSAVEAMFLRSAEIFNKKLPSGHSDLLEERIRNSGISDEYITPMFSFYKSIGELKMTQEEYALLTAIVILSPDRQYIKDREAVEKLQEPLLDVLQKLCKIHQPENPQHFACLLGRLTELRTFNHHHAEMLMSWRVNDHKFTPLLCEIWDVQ

The target in assay [11] is Glucocorticoid receptor (Homo sapiens) (UniProt P04150). Nature of the assay: qHTS assay for small molecule agonists of glucocorticoid receptor signaling (AID 588532; active means well fitted curve in the direction sought with a large enough effect in the signal ratio, with a control signal flat; the % refers to the signal ratio). As to conditions: HeLa MMTV-bla, beta-lactamase ratio, agonist, 18 h; stronger effect = higher value; percent of dexamethasone control, DMSO zero. Put shortly: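 Cells were plated and rested 3-5 h at 37 C, compounds were added in titration and incubated 18 h, then CCF4 substrate was loaded for 2 h at RT before reading blue/green fluorescence. EC50 came from Hill-equation fitting.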
Sequence of Glucocorticoid receptor (Homo sapiens) (P04150 whole entry, looked up): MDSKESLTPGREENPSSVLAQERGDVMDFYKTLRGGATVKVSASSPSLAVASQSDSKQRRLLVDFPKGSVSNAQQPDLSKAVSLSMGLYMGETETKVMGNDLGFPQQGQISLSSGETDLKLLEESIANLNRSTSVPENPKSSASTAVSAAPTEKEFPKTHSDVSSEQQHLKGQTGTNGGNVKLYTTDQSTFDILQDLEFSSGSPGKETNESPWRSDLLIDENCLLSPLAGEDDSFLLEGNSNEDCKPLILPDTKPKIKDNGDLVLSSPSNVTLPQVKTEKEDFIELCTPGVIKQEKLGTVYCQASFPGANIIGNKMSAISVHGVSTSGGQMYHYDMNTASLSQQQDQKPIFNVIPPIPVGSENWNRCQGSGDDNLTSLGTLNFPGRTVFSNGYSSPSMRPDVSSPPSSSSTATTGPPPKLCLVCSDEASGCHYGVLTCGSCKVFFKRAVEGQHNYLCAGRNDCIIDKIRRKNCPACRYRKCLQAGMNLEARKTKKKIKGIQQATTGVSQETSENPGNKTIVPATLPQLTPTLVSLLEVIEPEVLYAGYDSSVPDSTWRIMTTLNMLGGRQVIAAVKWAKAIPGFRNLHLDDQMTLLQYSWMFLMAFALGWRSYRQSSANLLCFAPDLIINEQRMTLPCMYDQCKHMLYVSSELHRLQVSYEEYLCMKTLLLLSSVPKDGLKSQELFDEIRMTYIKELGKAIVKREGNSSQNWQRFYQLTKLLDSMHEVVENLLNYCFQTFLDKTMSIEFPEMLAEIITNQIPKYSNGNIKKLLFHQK

For assay [12] the target is unchanged. Nature of the assay: qHTS assay for small molecule antagonists of glucocorticoid receptor signaling (AID 588533; active means well fitted inhibition curve with a large enough effect in the signal ratio, with a control signal flat, not every such curve was filed as active; the % refers to the signal ratio). The settings on record: HeLa MMTV-bla, GRE beta-lactamase ratio, antagonist mode, 18 h; series mostly up to 76.8 µM. Put shortly: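 Antagonist-mode qHTS: compound titrations added to GRE-bla HeLa cells, then dexamethasone 2 nM final; 18 h, 37 C. CCF4 FRET fluorescence normalized to dexamethasone and DMSO; IC50 from Hill fit.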

A short description of assay [13]: qHTS assay for small molecule antagonists of peroxisome proliferator-activated receptor delta signaling (AID 588535; active means well fitted inhibition curve with a large enough effect in the signal ratio, with a control signal flat, not every such curve was filed as active; the % refers to the signal ratio;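 on max response: cells co-treated with a PPAR-delta agonist as stimulator during compound exposure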). As to conditions: HEK293T PPARd-UAS-bla, beta-lactamase FRET ratio, 18 h; 460 nm channel. An outline of the steps: (§1)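 Fluorescence from CCF4-loaded GeneBLAzer PPAR-delta-UAS-bla HEK293T cells (2 hrs RT loading) quantified reporter inhibition after an 18 hr, 37 C compound exposure across a titration.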

Assay [14] deals with Peroxisome proliferator-activated receptor delta (Homo sapiens) (UniProt Q03181). The description is as above. As to conditions: HEK293T PPARd-UAS-bla, beta-lactamase FRET ratio, 18 h; series mostly up to 76.7 µM. An outline of the steps:
as §1

The target in assay [15] is Peroxisome proliferator-activated receptor gamma (Homo sapiens) (UniProt P37231). As to the kind of experiment: qHTS assay for small molecule antagonists of peroxisome proliferator-activated receptor gamma signaling (AID 588537; active means well fitted inhibition curve with a large enough effect in the signal ratio, with a control signal flat, not every such curve was filed as active; the % refers to the signal ratio;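 further: reporter cells co-stimulated with 50 nM rosiglitazone agonist during compound treatment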). The settings on record: HEK293 PPARg-UAS-bla, beta-lactamase ratio, antagonist mode; series mostly up to 76.8 µM. Put shortly:
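Fluorescence at 460 and 530 nm (405 nm excitation) reported beta-lactamase cleavage of CCF4 after 2 h room-temperature loading. HEK293 reporter cells in 1% charcoal/dextran-treated FBS had received compound and rosiglitazone for 16 h.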

Assay [16] has as its target Vitamin D3 receptor (Homo sapiens) (UniProt P11473). As to the kind of experiment: qHTS assay for small molecule antagonists of vitamin D receptor signaling (AID 588541; calls by dose curve;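 further: receptor activated by calcitriol during compound treatment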). The settings on record: HEK293T VDR-UAS-bla, beta-lactamase ratio, antagonist mode; series mostly up to 76.7 µM. Put shortly:
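VDR-UAS-bla HEK293T cells in 2% charcoal-stripped FBS were stimulated with 1-alpha,25-dihydroxyvitamin D3 (3 nM final) plus compound for 16 h at 37 C. The beta-lactamase CCF4 readout was normalized to 50 nM agonist and DMSO, and Hill fits gave IC50.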

Assay [17] has the same target. As to the kind of experiment: qHTS assay for small molecule agonists of vitamin D receptor signaling (AID 588543; calls by dose curve). The settings on record: HEK293T VDR-UAS-bla, beta-lactamase ratio, 16 h; series mostly up to 76.8 µM. An outline of the steps: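 β-lactamase reporter, VDR-UAS-bla HEK293T, agonist mode. Cells plated 5 h at 37 °C, compound titration 16 h at 37 °C, CCF4 dye 2 h RT, ratio 460/530 nm. Hill fit → EC50, efficacy vs 50 nM 1α,25-(OH)2D3.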

Assay [18] has as its target Thyroid hormone receptor beta (Homo sapiens) (UniProt P10828). Nature of the assay: qHTS assay for small molecule agonists of thyroid hormone receptor beta signaling (AID 588545; calls by dose curve). As to conditions: TR-UAS-bla GripTite HEK 293, beta-lactamase ratio, agonist mode, 18 h, percent of T3 response, DMSO as zero; series mostly up to 76.7 µM. Put shortly: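 Beta-lactamase reporter activity under TR response element control is measured in HEK 293 cells after 18 hrs compound exposure. Signal is ratiometric CCF4 fluorescence, 460/530 nm.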

Assay [19] can be described thus: qHTS assay for small molecule antagonists of retinoid X receptor alpha signaling (AID 588546; active means well fitted inhibition curve with a large enough effect in the signal ratio, with a control signal flat, not every such curve was filed as active; the % refers to the signal ratio;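 further: cells stimulated with 9-cis-retinoic acid as agonist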). The settings on record: HEK293T RXRa-UAS-bla, beta-lactamase ratio, antagonist mode; measured here: W530 green channel, cytotoxicity proxy. An outline of the steps:
(§2)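 Beta-lactamase reporter inhibition, read as CCF4 fluorescence ratio (ex 405, em 460/530 nm) after 2 h at RT. HEK293T UAS-bla cells, 2500/well, were stimulated with 9-cis-RA at 500 or 100 nM final alongside test compound for 18 h at 37 C.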

The target of assay [20] is Retinoic acid receptor RXR-alpha (Homo sapiens) (UniProt P19793). Described as above. As to conditions: HEK293T RXRa-UAS-bla, beta-lactamase ratio, antagonist mode. Put shortly: as §2
Sequence of Retinoic acid receptor RXR-alpha (Homo sapiens) (P19793 whole entry, looked up): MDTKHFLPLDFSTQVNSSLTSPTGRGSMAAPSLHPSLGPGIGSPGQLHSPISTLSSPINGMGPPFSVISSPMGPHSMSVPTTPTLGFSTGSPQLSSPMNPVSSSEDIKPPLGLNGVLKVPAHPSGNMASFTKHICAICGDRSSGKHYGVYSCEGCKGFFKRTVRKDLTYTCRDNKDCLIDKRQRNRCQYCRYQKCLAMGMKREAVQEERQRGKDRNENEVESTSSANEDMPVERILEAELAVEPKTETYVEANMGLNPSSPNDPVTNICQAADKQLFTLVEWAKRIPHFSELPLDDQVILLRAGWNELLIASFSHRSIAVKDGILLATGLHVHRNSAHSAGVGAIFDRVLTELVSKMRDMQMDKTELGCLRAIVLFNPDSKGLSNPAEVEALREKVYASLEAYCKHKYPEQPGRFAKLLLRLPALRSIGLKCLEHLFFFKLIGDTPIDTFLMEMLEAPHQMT

Inconclusive results are not listed. Where a call stands in place of a potency, no number is given. Calls of active or inactive are those of the source. Unless noted, the call rests on the fitted dose curve; in most records, active means well fitted curve in the direction sought with a large enough effect; inconclusive means small, poorly fitted or top-dose-only effect, or another doubt; inactive means no such curve, though single readings can be large; an effect the other way counts as inactive or inconclusive.

Sequence of Ubiquitin carboxyl-terminal hydrolase 1 (Homo sapiens) (O94782 whole entry, looked up): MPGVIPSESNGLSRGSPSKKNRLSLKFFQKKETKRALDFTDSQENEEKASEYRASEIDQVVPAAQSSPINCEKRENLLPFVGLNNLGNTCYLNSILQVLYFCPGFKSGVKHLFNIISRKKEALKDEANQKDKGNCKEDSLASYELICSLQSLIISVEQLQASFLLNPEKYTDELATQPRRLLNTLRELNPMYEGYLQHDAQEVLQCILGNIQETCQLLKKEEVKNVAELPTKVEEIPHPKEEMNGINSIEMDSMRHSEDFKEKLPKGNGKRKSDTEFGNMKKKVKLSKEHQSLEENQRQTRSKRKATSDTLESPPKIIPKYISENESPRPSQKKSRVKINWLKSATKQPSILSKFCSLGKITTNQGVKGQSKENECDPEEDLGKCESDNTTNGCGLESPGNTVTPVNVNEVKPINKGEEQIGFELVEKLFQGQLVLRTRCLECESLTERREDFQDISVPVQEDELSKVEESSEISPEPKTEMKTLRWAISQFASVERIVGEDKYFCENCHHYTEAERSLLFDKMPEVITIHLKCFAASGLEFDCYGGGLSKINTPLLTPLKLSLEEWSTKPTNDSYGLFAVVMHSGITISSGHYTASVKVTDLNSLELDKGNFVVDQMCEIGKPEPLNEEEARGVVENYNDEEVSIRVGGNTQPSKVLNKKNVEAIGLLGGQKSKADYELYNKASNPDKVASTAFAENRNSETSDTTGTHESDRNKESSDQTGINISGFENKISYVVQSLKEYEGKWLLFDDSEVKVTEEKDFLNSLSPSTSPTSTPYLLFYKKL
Sequence of Vitamin D3 receptor (Homo sapiens) (P11473 whole entry, looked up): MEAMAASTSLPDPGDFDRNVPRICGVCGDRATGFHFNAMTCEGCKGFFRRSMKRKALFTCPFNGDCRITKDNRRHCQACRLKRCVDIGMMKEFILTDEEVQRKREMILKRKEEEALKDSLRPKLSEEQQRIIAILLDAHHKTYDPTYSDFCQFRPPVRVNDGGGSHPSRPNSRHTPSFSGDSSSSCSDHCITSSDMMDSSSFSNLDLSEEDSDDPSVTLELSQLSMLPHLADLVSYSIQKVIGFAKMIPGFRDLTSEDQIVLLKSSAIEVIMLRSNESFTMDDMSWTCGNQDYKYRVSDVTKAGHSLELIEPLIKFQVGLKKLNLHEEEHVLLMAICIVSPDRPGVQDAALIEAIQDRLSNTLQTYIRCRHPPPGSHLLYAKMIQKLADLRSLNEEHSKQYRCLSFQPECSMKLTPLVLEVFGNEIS
Sequence of Thyroid hormone receptor beta (Homo sapiens) (P10828 whole entry, looked up): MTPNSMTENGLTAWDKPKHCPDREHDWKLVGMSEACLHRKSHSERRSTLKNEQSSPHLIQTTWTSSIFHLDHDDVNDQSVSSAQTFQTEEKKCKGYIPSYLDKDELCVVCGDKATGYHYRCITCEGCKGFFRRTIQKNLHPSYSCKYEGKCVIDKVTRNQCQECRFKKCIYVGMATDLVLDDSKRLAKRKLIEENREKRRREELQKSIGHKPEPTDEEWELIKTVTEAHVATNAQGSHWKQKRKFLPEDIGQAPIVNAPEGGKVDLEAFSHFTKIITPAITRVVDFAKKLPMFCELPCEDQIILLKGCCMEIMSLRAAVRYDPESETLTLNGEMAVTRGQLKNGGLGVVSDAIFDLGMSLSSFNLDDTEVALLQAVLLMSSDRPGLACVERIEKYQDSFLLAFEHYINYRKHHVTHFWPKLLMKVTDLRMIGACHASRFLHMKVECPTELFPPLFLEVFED
Sequence of Peptidyl-prolyl cis-trans isomerase NIMA-interacting 1 (Homo sapiens) (Q13526 whole entry, looked up): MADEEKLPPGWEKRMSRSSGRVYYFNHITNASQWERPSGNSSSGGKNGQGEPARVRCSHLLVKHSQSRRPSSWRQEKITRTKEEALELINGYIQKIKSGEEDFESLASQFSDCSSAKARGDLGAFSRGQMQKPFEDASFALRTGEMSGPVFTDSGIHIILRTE
Sequence of DNA dC->dU-editing enzyme APOBEC-3G (Homo sapiens) (Q9HC16 whole entry, looked up): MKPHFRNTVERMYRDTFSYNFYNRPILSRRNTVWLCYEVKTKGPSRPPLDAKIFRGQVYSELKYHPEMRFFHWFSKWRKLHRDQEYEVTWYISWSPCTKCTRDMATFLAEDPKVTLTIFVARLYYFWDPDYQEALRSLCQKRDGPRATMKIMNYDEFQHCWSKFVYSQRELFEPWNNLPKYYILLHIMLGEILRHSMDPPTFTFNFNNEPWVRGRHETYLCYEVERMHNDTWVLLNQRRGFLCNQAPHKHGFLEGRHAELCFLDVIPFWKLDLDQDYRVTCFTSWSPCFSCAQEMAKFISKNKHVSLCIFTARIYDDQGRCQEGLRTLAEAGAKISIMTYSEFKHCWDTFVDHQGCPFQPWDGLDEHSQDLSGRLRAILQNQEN
Sequence of Phosphoglycerate kinase, glycosomal (Trypanosoma brucei brucei) (P07378 whole entry, looked up): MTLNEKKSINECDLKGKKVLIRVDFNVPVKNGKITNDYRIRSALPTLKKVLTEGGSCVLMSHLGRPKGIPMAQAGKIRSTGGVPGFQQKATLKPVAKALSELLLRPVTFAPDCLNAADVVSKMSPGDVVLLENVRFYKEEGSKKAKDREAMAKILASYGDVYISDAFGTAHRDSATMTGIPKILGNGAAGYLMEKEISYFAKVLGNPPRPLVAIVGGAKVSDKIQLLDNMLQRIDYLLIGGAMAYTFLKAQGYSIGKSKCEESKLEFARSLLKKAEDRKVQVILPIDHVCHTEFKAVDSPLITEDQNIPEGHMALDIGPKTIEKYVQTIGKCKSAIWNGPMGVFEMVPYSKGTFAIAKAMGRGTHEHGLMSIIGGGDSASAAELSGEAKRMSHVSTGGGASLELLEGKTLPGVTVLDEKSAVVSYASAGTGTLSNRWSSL
Sequence of Peroxisome proliferator-activated receptor gamma (Homo sapiens) (P37231 whole entry, looked up): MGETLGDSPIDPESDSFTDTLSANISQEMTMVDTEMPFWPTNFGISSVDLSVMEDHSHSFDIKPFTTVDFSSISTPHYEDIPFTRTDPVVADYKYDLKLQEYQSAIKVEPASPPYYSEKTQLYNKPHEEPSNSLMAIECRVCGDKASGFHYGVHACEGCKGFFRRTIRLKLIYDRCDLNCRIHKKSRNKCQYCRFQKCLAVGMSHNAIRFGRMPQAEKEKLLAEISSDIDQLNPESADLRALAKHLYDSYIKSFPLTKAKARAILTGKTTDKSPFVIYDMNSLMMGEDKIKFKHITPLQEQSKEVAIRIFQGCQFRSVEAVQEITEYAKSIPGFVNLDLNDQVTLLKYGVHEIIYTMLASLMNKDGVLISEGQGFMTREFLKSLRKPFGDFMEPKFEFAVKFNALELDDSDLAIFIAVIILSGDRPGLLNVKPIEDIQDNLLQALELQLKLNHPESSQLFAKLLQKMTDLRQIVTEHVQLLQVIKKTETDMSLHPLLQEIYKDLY

As for `COC(=O)C[C@](O)(CCCC(C)(C)O)C(=O)O[C@@H]1C(OC)=C[C@]23CCCN2CCc2cc4c(cc2[C@H]13)OCO4`, in assay [1], the Potency entry is “inactive”. Moreover, the call in [2] was inactive.

`Nc1ccn([C@@H]2O[C@H](CO)[C@H](O)C2(F)F)c(=O)n1`: the Potency entry in assay [1] is “inactive”.

`O=C(O)CO.[NH2-].[NH2-].[Pt+2]`: in assay [1], the Potency result was “inactive”.

On to `COc1cc(C(=O)NS(=O)(=O)c2ccccc2C)ccc1Cc1cn(C)c2ccc(NC(=O)OC3CCCC3)cc12`, for which the Potency in assay [1] is 35.5 µM (active).

With `CC1(C)O[C@@H]2C[C@@H]3[C@H]4C[C@@H](F)C5=CC(=O)C=C[C@]5(C)[C@@]4(F)[C@@H](O)C[C@]3(C)[C@]2(C(=O)CO)O1`, the Potency entry in assay [1] was “inactive”.

Take `O=c1[nH]c(=O)n(C2CCCO2)cc1F` (configuration not stated): in assay [1], the Potency entry was “inactive”.

On to `Nc1ccc(S(=O)(=O)Nc2ncccn2)cc1`, for which the Potency result in assay [1] is “inactive”.

For `C[C@H]1C[C@@H]2[C@@H]([C@@H](O)C[C@@]3(C)[C@H]2CC[C@]3(O)C(=O)CO)[C@@]2(C)C=CC(=O)C=C12`, in assay [1], the Potency result was “inactive”.

Take `COC(=O)C1=C(C)NC(C)=C(C(=O)OCCN2CCN(C(c3ccccc3)c3ccccc3)CC2)C1c1cccc([N+](=O)[O-])c1` (configuration not stated): the Potency entry in assay [1] is “inactive”.

Turning to `CC=CC1=C(C(=O)O)N2C(=O)[C@H](NC(=O)[C@H](N)c3ccc(O)cc3)[C@@H]2SC1`, the Potency result in assay [1] was “inactive”.

`CC[C@@]1(O)C(=O)OCc2c1cc1n(c2=O)Cc2cc3cc(O)ccc3nc2-1`: the Potency entry in [1] is “inactive”.

For the molecule `COc1c(N2C[C@@H]3CCCN[C@H]3C2)c(F)cc2c(=O)c(C(=O)O)cn(C3CC3)c12`, in assay [1], the Potency result is “inactive”.

`O=c1c2ccccc2nc2n1CCc1c-2[nH]c2ccccc12`: the molecule was called inactive in assay [3], in [4], in [5], in assay [6], in [7] and in assay [8]. Besides, the result in assay [9] was inactive. The Potency entry in assay [1] is “inactive”.

Regarding `O=C(O)CCCc1c[nH]c2ccccc12`, the result in assay [10], in [12], in assay [14], in assay [15], in [16] and in [17] was inactive. The outcome in assay [18] was inactive. Also, the activation in [11] was -4.22% (inactive). The max response is 35.4% in assay [13], 7.98% in assay [19] and 6.54% (inactive) in assay [20].
